# Results reported in PubChem BioAssay AID504834 (National Center for Advancing Translational Sciences (NCATS), 2011).
# Hit rate of the full screen: of about 320,000 compounds, about 22,000 (6.9%) were called active. Another 27% or so got no clear call; they are omitted. The call rests on the fitted dose curve; in most records, active means well fitted inhibition curve with a large enough effect; inconclusive means small, poorly fitted or top-dose-only effect, or another doubt; inactive means no such curve, though single readings can be large or run the other way. Shown is part of a subset that was picked to be rich in actives.
# Assay: Primary qHTS for delayed death inhibitors of the malarial parasite plastid, 96 hour incubation
# Settings: P. falciparum luciferase reporter growth; series mostly up to 28.7 µM; activity change, negative = inhibition: at the top concentration
# Summary of the method: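 Luminescence readout: decreased luciferase signal marks inhibited growth of reporter-expressing P. falciparum in infected red cells (2% hematocrit, 0.05% parasitemia final), exposed to compound two generations (96 h, 37 C, 5% CO2).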
# On the % scale 0 is the no-effect control and ±100 the full control effect; potency means the concentration at half of the fitted maximal effect.
Structure (SMILES),"activity change, negative = inhibition",Potency
Cc1ccc(CC2C(=O)N(c3ccc(F)cc3)C(=O)C2C)cc1 (stereo unspecified),87.4% (inactive),
CC(=O)NN1C(=O)c2ccccc2NC1c1ccccc1 (stereo unspecified),-3.77% (inactive),
NS(=O)(=O)c1ccc(CNC(=O)c2cnccn2)cc1,3.67% (inactive),
CCN(CC(=O)NCc1cccs1)C(=O)c1cccc(S(=O)(=O)Nc2ccccc2OC)c1,15.4% (inactive),
CC1CN(C(=S)Nc2ccccc2F)CC(C)O1 (stereo unspecified),-42% (inactive),
Cc1ccc(C2=NN(C(=O)CSc3nc(N)cc(N)n3)C(c3ccco3)C2)cc1 (stereo unspecified),-26.7% (inactive),
Cn1c(SCC(=O)N/N=C/c2ccc(O)c(O)c2)nc2ccccc21,0.417% (inactive),
O=C(O)c1ccccc1N=N/C(=N/Nc1cc(S(=O)(=O)O)ccc1O)c1ccccc1,15.8% (inactive),
O=C(CN1C(=O)NC2(CCCCC2)C1=O)N1CCN(C(=O)c2cccs2)CC1,-11% (inactive),
CCCCNC(=S)N/N=C1\CCCCc2ccccc21,,9.28 µM (active)
COc1cc(NC(=O)C2=CC(c3ccco3)=NS(=O)(=O)N2C)cc(OC)c1OC,10.9% (inactive),
CC1(c2ccc3ccccc3c2)NC(=O)N(CC(N)=O)C1=O (stereo unspecified),22% (inactive),
COc1ccc(NS(=O)(=O)c2ccc3oc(SCC(N)=O)nc3c2)cc1,-25% (inactive),
Cc1ccc(NC(=O)CN(C)C(=O)COC(=O)C(C)(C)Oc2ccc(Cl)cc2)cc1,47.3% (inactive),
COc1ccc(Sc2nc(-c3ccccc3)ncc2OC)cc1,15.8% (inactive),
Cc1ccc2oc(=O)c3cnn(CC(=O)N4CCCCCC4)c3c2c1,,9.28 µM (active)
COc1ccc(-c2nnn(CC(=O)N(CCO)C(C(=O)NC3CCCC3)c3ccc(F)cc3)n2)cc1 (stereo unspecified),11.1% (inactive),
COc1ccc(F)c(-c2nc(CN3CCC(c4ccccc4)CC3)c(C)o2)c1,-24.4% (inactive),
COc1cccc(CN(C)CC(O)COC(c2ccccc2)c2ccccc2C)c1 (stereo unspecified),,5.86 µM (active)
O=[N+]([O-])c1cccc2ncccc12,2.85% (inactive),
O=c1[nH][nH]c(=O)c2cc(N3CCCC3)ccc12,,9.28 µM (active)
CCCc1nnc(NC(=O)CCC(=O)NC2CC2)s1,6.55% (inactive),
CCOc1cc(C(=S)N2CCOCC2)ccc1OS(=O)(=O)c1ccc(Br)cc1,13.8% (inactive),
CCCCn1c(N)c(N(CCOC)C(=O)CSCC(=O)Nc2cccc(C)c2)c(=O)[nH]c1=O,48.9% (inactive),
O=C(Cn1c(=O)n(Cc2ccco2)c(=O)c2ccccc21)NCC1CCCO1 (stereo unspecified),81.7% (inactive),
COc1ccc(NC(=O)CC(NC(C)c2ccccc2)C(=O)O)cc1 (stereo unspecified),44.3% (inactive),

Structure (SMILES),"activity change, negative = inhibition",Potency
CC(C)(C)c1ccc(OC2=CS(=O)(=O)c3ccccc32)cc1,,9.28 µM (active)
Cc1ccccc1NC(=O)c1cc(S(=O)(=O)Nc2cccc(C(=O)O)c2)ccc1Cl,0% (inactive),
CCOC(=O)c1cnc(SC)nc1Sc1ccc(Cl)cc1Cl,,9.28 µM (active)
CC(=O)Nc1ccc(NC(=O)C(NS(=O)(=O)c2ccc3c(c2)OCCO3)C(C)C)cc1 (stereo unspecified),2.53% (inactive),
COc1cccc(NC(=O)CN(C)C(=O)c2cc(C3CC3)nn2-c2ccccc2)c1,-26.3% (inactive),
COc1ccc(C2C(C(C)=O)=C(O)C(=O)N2Cc2cccnc2)cc1 (stereo unspecified),243% (inactive),
Cc1ccc(C(=O)OCC(=O)Nc2ccc(Cl)cn2)cc1S(=O)(=O)N1CCOCC1,3.68% (inactive),
O=C(COc1ccccc1)Nc1ccc(N2CCN(C(=O)c3cccs3)CC2)cc1,9.01% (inactive),
Cc1ccc(S(=O)(=O)N2CCC(Oc3ccc(-n4cnnn4)cc3)CC2)cc1,76.6% (inactive),
O=C1CC[C@H](O)CCN1[C@H](CSc1ccc(Br)cc1)Cc1ccccc1,1.74% (inactive),
CCS(=O)(=O)N1CCN(C(=O)c2cccs2)CC1,,4.65 µM (active)
CC(=O)c1nnn(-c2ccc(Cl)cc2C#N)c1C,0.592% (inactive),
CC(C)Sc1ncnc2c1cnn2-c1ccccc1,-5.57% (inactive),
COc1ccc(-c2nc3c(s2)CCc2onc(-c4ccc(OC)cc4)c2-3)cc1,12.4% (inactive),
COc1ccccc1N1CCN(C(=O)CSc2ncnc3c2cnn3-c2ccc(C)c(C)c2)CC1,3.67% (inactive),
Cc1cc(NC(=O)COc2ccc([N+](=O)[O-])cc2)no1,-28.6% (inactive),
Cc1noc(NS(=O)(=O)c2ccc(NC(=O)c3oc4ccc(F)cc4c3C)cc2)c1C,1.56% (inactive),
COc1ccc(-c2nnc(NC(=O)CS(=O)(=O)c3ccc(Cl)cc3)o2)c(OC)c1,,8.28 µM (active)
O=C(O)C1=NN(c2c(F)c(F)cc(F)c2F)C(=O)CC1,20.6% (inactive),
COc1cc(NS(=O)(=O)c2ccc(NC(=S)NC(=O)c3ccccc3)cc2)nc(OC)n1,-7.09% (inactive),
O=C(O)CSc1c2c(nc3cc(C(=O)Nc4cccc(C(F)(F)F)c4)ccc13)CCCC2,-27% (inactive),
Cc1nc2ccccc2c(=O)n1NC(=O)c1ccc(Cl)c([N+](=O)[O-])c1,232% (inactive),
Clc1ccc(CN2CCCCCC2)cc1Cl,,11.7 µM (active)
COc1cccc(CNC(=O)Cn2c(=O)oc3cc(S(=O)(=O)N4CCCCC4)ccc32)c1,-26.1% (inactive),
FC(F)(F)c1nc2ccccc2nc1N/N=C/c1ccc(Cl)cc1,37.3% (inactive),
CCOc1ccccc1C1CC(c2ccc(Cl)cc2)Nc2nc(N)nn21 (stereo unspecified),,10.4 µM (active)

Structure (SMILES),"activity change, negative = inhibition",Potency
CN(C)S(=O)(=O)c1cccc(C(=O)OCC(=O)N2CCCC2=O)c1,22.9% (inactive),
CC(C)Cc1nc(Cl)c(C#N)c2c1CCC2,36.5% (inactive),
O=C(c1ccc2c(c1)OCO2)N1CCOCC1,-7.41% (inactive),
CC1(C)COC(c2cccn2Cc2ccccc2Cl)=N1,,9.28 µM (active)
O=C(CCc1nc2ccccc2c(=O)[nH]1)OCC(=O)c1cccc(Cl)c1,51.6% (inactive),
O=C(Nc1ccc2c(c1)OCCO2)C(c1ccc(F)cc1)N1CCCCC1 (stereo unspecified),,8.28 µM (active)
CCN(CC(=O)NCC(=O)Nc1cccc(C)c1C)Cc1ccccc1,-12.1% (inactive),
CCc1nn(CCCC(=O)Nc2ccc(C)cc2C)c(=O)c2cc3occc3n12,18.3% (inactive),
CCOC(=O)c1ccc(NC(=S)Nc2cc(C)cc(C)n2)cc1,28.8% (inactive),
CN1CCN(S(=O)(=O)c2cccc(C(=O)Nc3cccc(S(N)(=O)=O)c3)c2)CC1,27.2% (inactive),
O=C(c1ccc(Cl)c(S(=O)(=O)N2CCCCC2)c1)N1CCCCCC1,5.22% (inactive),
COc1cccc(-c2cccc(NC(=O)C3CCN(C4CCC4)CC3)c2)c1,30.6% (inactive),
O=C(NCCN1C(=O)S/C(=C\c2cccnc2)C1=O)c1cccc(OC(F)F)c1,-27.2% (inactive),
O=C(CCC(=O)N/N=C/c1ccc(Br)o1)N/N=C/c1ccc(Br)o1,20.1% (inactive),
CCN1CCN(c2ccc(NC(=O)c3cnccn3)cc2)CC1,-11.3% (inactive),
C=CCC1(CC=C)CCCN1C(=O)CC1C(=O)NCCN1Cc1ccccc1OC (stereo unspecified),,10.4 µM (active)
Cc1cc(C)cc(C(=O)NCCN2CCOCC2)c1,1.87% (inactive),
O=C(c1ccc(NS(=O)(=O)c2ccc3[nH]c(=O)[nH]c3c2)cc1)N1CCCCC1,-10.3% (inactive),
CCOc1ccc(NC(=S)N2CCC(NC(=O)c3ccccc3)CC2)cc1,14.6% (inactive),
CCNC(=O)N1CCCC(C(=O)c2ccc(-c3ccccc3)cc2)C1 (stereo unspecified),,10.4 µM (active)
Cn1c(=O)c2ccccc2n(CC(=O)Nc2ccc3c(c2)OCCO3)c1=O,1.42% (inactive),
Cc1cs/c(=N\N=C\c2ccc(O)cc2)n1Cc1ccco1,11.9% (inactive),
CCOC(=O)c1c(NC(=S)Nc2ccccc2)sc2c1CCN(C)C2,1.12% (inactive),
COc1ccc(N2CCN(C(=O)CNC(=O)c3ccc(C(C)(C)C)cc3)CC2)cc1,,4.65 µM (active)
Cc1cccc([C@@H]2[C@@H]3C(=O)N(Cc4ccccc4)C(=O)[C@@H]3[C@]3(Cc4ccc(Cl)cc4)C(=O)N(c4cccc(Cl)c4)C(=O)N23)c1,-22.4% (inactive),
CCn1c(SCC(=O)Nc2ccc3c(c2)OCCO3)nnc1C(C)C,48.3% (inactive),

Structure (SMILES),"activity change, negative = inhibition",Potency
O=C(O)C1CCCN(S(=O)(=O)c2cccc3cccnc23)C1 (stereo unspecified),,2.08 µM (active)
COc1ccc(NC(=O)C2CCCN(S(=O)(=O)c3cccc4cccnc34)C2)cc1OC (stereo unspecified),,10.4 µM (active)
COc1ccc(CCOC(=O)CNC(=O)c2ccc(Cl)cc2Cl)cc1,-13.4% (inactive),
Cc1cc(C)c(S(=O)(=O)Nc2c(C)n(C)n(-c3ccccc3)c2=O)cc1[N+](=O)[O-],-2.69% (inactive),
COc1ccc(OC)c(C(=O)NC(CC(N)=O)c2ccc(N3CCC(N4CCCCC4)CC3)c([N+](=O)[O-])c2)c1 (stereo unspecified),51.1% (inactive),
CN(C)/N=C/c1cn(-c2ccccc2)nc1-c1cccnc1,-21.6% (inactive),
O=C(CSc1nc2[nH]ncc2c(=O)[nH]1)Nc1ccc(F)cc1,-3.5% (inactive),
O=C(Nc1ccc(S(=O)(=O)N2CCCC2)cc1Cl)C1=COCCO1,21.5% (inactive),
Cc1nc(-c2nnc(SCC(=O)Nc3cc(C(F)(F)F)cc(C(F)(F)F)c3)n2C)cs1,25.6% (inactive),
O=C(CCC1CCN(C(=O)c2cccc(Cl)c2F)CC1)Nc1ccccc1,-20.8% (inactive),
Cc1cc(C)n(-c2nnc(N3CCN(c4ccccc4)CC3)nn2)n1,,0.329 µM (active)
COc1ccc(S(=O)(=O)NCCc2c[nH]c3ccccc23)cc1OC,-7.21% (inactive),
COc1cc(OC)cc(C(=O)NCCCn2ccnc2)c1,30.8% (inactive),
CNC(=O)N1c2ccccc2C=Cc2ccccc21,-13.3% (inactive),
CCC(=C/c1sc2ccc3ccccc3c2[n+]1C)/C=C1\Sc2ccc3ccccc3c2N1C,,9.28 µM (active)
Cc1ccc(/C=C/C(=O)OCC(=O)NCc2ccc(Cl)cc2)o1,32.4% (inactive),
COC(=O)c1c(NC(=O)CCN2CCOCC2)sc2c1CCCC2,23.4% (inactive),
COc1ccccc1CNS(=O)(=O)CC12CCC(CC1=O)C2(C)C (stereo unspecified),-8.22% (inactive),
CC(C)(Oc1ccc(Cl)cc1)C(=O)OCC(=O)NCCc1ccc(S(N)(=O)=O)cc1,9.46% (inactive),
CC(=O)c1ccc(NC(=O)Nc2ccc([N+](=O)[O-])cc2C)cc1,,9.28 µM (active)
Cc1cccc(N(C(=O)Cn2nnc(-c3ccc(C)o3)n2)C(C(=O)NC2CCCC2)c2ccncc2)c1 (stereo unspecified),-5.05% (inactive),
CCN(CC)S(=O)(=O)c1ccc(N2CC(C(=O)NCc3cccnc3)CC2=O)cc1 (stereo unspecified),-27.6% (inactive),
Cc1ccc(O)c(/C=N/NC(=O)COc2ccc3c(C)cc(=O)oc3c2)c1,,10.4 µM (active)
